Assay results from PubChem BioAssay (Tox21).
Inconclusive results are not listed. Unmarked numbers belong to inactive results. The call rests on the fitted dose curve.

Target: Peroxisome proliferator-activated receptor delta (Homo sapiens) (UniProt Q03181)
Assay: qHTS assay to identify small molecule agonists of the peroxisome proliferator-activated receptor delta (PPARd) signaling pathway (AID 743212)
Conditions: HEK293H PPARd-UAS-bla, beta-lactamase FRET ratio, 17 h; series mostly up to 62.6 µM; activation: at the top concentration
Source text: U.S. Tox21 Program National Center for Advancing Translational Sciences [NCATS] NIH Chemical Genomics Center [NCGC] U.S. Environmental Protection Agency [EPA] National Institutes of Environmental Health Sciences [NIEHS] National Toxicology Program [NTP] U.S. Food and Drug Administration [FDA] Tox21 Assay Overview: The peroxisome proliferator-activated receptors (PPARs) are lipid-activated transcription factors of the nuclear receptor superfamily with three distinct subtypes namely PPAR alpha, PPAR delta (PPARd) and PPAR gamma. All these subtypes heterodimerizes with Retinoid X receptor (RXR) and have different physiological functions. […] To identify the compounds that activate PPAR-delta signaling, GeneBLAzer PPAR delta UAS-bla HEK293H cell line (Invitrogen, Carlsbad, CA, USA) containing a beta-lactamase reporter gene under the control of an Upstream Activator Sequence (UAS) was used to screen the Tox21 compound library.
Tox21 Assay Protocol Summary: PPARd-bla cells were dispensed at 3000 cells/6uL/well in 1536-well black wall/clear bottom plates using a Multidrop Combi (Thermo Fisher Scientific, Waltham, MA) dispenser. After the assay plates were incubated at 37 C and 5% CO2 for 5 h, 23 nL of compounds dissolved in DMSO, positive controls or DMSO only was transferred to the assay plate by a Pintool station (Kalypsys, San Diego, CA). The assay plates were incubated at 37C for 17 h. After 1 uL of LiveBLAzerTM B/G FRET substrate was added using a Bioraptr Flying Reagent Dispenser (FRD) workstation (Beckman Coulter, Indianapolis, IN, USA), the plates were incubated at room temperature for 2 h, and fluorescence intensity was measured by an Envision plate reader (PerkinElmer, Shelton, CT).
On the % scale 0 is the no-effect control and ±100 the full control effect.

Sequence of Peroxisome proliferator-activated receptor delta (Homo sapiens) (Q03181 whole entry, looked up): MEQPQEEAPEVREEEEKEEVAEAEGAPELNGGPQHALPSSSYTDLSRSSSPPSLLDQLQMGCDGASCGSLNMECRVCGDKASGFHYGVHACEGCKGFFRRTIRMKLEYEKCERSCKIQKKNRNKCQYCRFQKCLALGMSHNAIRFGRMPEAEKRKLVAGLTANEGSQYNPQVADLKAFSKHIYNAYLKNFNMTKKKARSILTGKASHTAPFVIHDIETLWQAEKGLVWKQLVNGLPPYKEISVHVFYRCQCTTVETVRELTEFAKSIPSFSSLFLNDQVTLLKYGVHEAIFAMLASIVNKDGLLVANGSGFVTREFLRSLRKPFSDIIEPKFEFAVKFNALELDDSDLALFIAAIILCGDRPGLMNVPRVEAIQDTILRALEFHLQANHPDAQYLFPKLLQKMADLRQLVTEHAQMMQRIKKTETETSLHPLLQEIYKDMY

Point of comparison: `CC12CCCC=C1C(=O)OC2=O` (stereo not given), “activation” value -0.181%. Against it:
- NS(=O)(=O)c1cc2c(cc1C(F)(F)F)NCNS2(=O)=O — higher, 2.64%
- CCCCN(CCCC)CCCCCCN(CCCC)CCCC — higher, 0.317%
- COc1cc(NS(=O)(=O)c2ccc(N)cc2)ncn1 — lower, -0.65%
- Cc1ccc(S(=O)(=O)NC(=O)NN2CC3CCCC3C2)cc1 (stereo not given) — lower, -0.643%
- O=C1Nc2ccccc2C1=O — higher, 1.34%
- CCCC[O][Al]([O]CCCC)[O]CCCC — lower, -3.22%
- Cc1ccc(OC(=O)CC(C)C)cc1 — higher, 1.32%
- Cc1ccccc1C#N — higher, 0.792%
- O=C(OOC(=O)c1ccccc1)c1ccccc1 — higher, 1.13%
- CCCCCCC(=O)c1ccccc1 — higher, 3.6%
- CC(=O)OCC(=O)[C@@]1(O)CC[C@H]2[C@@H]3CCC4=CC(=O)C=C[C@]4(C)[C@H]3[C@@H](O)C[C@@]21C — higher, 1.51%
- CC(=O)SCC(CC(=O)c1ccc(C)cc1)C(=O)O (stereo not given) — lower, -1.11%
- CCCCCC(CC)OC(=O)CCCOc1ccc(Cl)cc1Cl (stereo not given) — lower, -1.99%
- COc1cc(S(N)(=O)=O)cc(C(=O)O)c1OC — higher, 0.273%
- COC(=O)N/N=C/c1c[n+]([O-])c2ccccc2[n+]1[O-] — higher, 4.08%
- COC(=O)c1cc(Cl)c(NC(C)=O)cc1OC — higher, 0.332%
- CC(C)C(=O)Nc1cccc(C2CN3CCSC3=N2)c1 (stereo not given) — higher, 1.72%
- CCCCNCC — lower, -4.42%
- Cc1cc(C)c(N)c(Cl)c1 — higher, 3.99%
- CC(=O)SC[C@@H](C)C(=O)N1CCC[C@H]1C(=O)N[C@@H](Cc1ccccc1)C(=O)O — higher, 3.85%
- CCCCc1ccc(Cl)cc1 — higher, 1.41%
- CC(=O)OC1CCC(C(C)(C)C)CC1 (stereo not given) — lower, -0.535%
- CC(C)(C)OC(=O)c1ccccc1C(=O)O — lower, -0.822%
- O=c1[nH]c(=O)c2cn[nH]c2[nH]1 — higher, 8.38%
- CCN1CCN(C(=O)N[C@@H](C(=O)N[C@@H]2C(=O)N3C(C(=O)O)=C(CSc4nnnn4C)CS[C@H]23)c2ccc(O)cc2)C(=O)C1=O — lower, -6.52%
- CN(C)CCC[C@@]1(c2ccc(F)cc2)OCc2cc(C#N)ccc21 — higher, 1.73%
- CC/C=C/CCCCCCCCCCOC(C)=O — higher, 0.628%
- CC(C)(C)C(=O)CCc1ccc(Cl)cc1 — higher, 0.691%
- CCCCN=C(N)N=C(N)N — higher, -0.0406%
- CC[C@@]1(c2ccccc2)NC(=O)N(C)C1=O — lower, -3%
- O=c1c(O)c(O)c1=O — higher, 2.94%

Point of comparison: `O=C1c2ccccc2C(=O)N1CO`, “activation” value 0.0735% [at 81.1 µM]. Against it:
- CCN(CC)CC — lower, -2.65% [at 81.1 µM]
- C/C(Cl)=C/CCl — lower, -1.38% [at 81.1 µM]
- Cc1cc(N)no1 — lower, -0.992% [at 81.1 µM]
- Cc1ccc(O)c(C(=O)c2ccccc2)c1 — higher, 0.459% [at 81.1 µM]
- Cc1cccc(N)n1 — lower, -3.6% [at 81.1 µM]
- CC(O)C(CO)C(C)O (stereo not given) — higher, 6.88% [at 81.1 µM]

For `CN(C)CCCN(C)C`, the activation was -1.31% [at 5.95 µM].
